Measured values published in PubChem BioAssay (NCI).
The panel holds about 83,000 compounds, 20% with a hit somewhere; the sample as a whole holds those more often.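 48-hour exposure, single concentration, 96-well plates; percent growth endpoint where 0 means no net growth. Active: below 10.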 A number with no mark means an inactive call. Activity calls are given as the source filed them.

Key:
Test in all cases: NCI-60 one-dose screen, 48 h (100 = growth as untreated, 0 = no growth, -100 = all killed)
Details in all cases: 10 µM unless noted
[1] = tested on: HCT-15 colon
[2] = tested on: HT29 colon
[3] = tested on: SNB-75 CNS
[4] = tested on: SNB-19 CNS
[5] = tested on: U251 CNS
[6] = tested on: PC-3 prostate
[7] = tested on: SK-MEL-5 melanoma
[8] = tested on: UACC-62 melanoma
[9] = tested on: LOX IMVI melanoma
[10] = tested on: SK-MEL-28 melanoma
[11] = tested on: SK-MEL-2 melanoma
[12] = tested on: EKVX NSCLC
[13] = tested on: SN12C renal
[14] = tested on: UO-31 renal
[15] = tested on: TK-10 renal
[16] = tested on: ACHN renal
[17] = tested on: CAKI-1 renal
[18] = tested on: A498 renal
[19] = tested on: CCRF-CEM leukemia
[20] = tested on: MOLT-4 leukemia

Structure (SMILES) | growth [1] | growth [2] | growth [3] | growth [4] | growth [5] | growth [6] | growth [7] | growth [8] | growth [9] | growth [10] | growth [11] | growth [12] | growth [13] | growth [14] | growth [15] | growth [16] | growth [17] | growth [18] | growth [19] | growth [20]
O=C(CSc1nnc(-c2cc(-c3ccc(Cl)cc3)nc3ccccc23)n1-c1ccccc1)Nc1ccc(Cl)cc1 | 97% | 104% | 94.2% | 94.5% | 98.7% | 80.3% | 101% | 87.1% | 95.8% | 103% | 105% | 94.8% | 90.5% | 77.6% | 132% | 106% | 89.5% | 88.2% | 98.5% | 84.1%
CN1CCN(CC(=O)N(C)c2ccc(N=C(c3ccccc3)c3c(O)[nH]c4ccc([N+](=O)[O-])cc34)cc2)CC1 | 56.8% | 22.7% | 74.3% | 89.2% | 73.1% | 47.6% | 53% | 102% | 36.3% | 75.4% | 52.7% | 94.2% | 56.8% | 28.8% | 103% | 54% | 47.1% | 66.7% | 15.1% | 15.7%
OC1CSSC1Cn1cnc2c(Nc3ccc(F)c(Cl)c3)ncnc21 (stereo not given) | 92.5% | 83.2% | 114% | 90.4% | 84.3% | 80.5% | 88.2% | 16.3% | 47.9% | 78.3% | 93.3% | 58.5% | 98.9% | 44% | 96.1% | 98.1% | 105% | 103% | 29.6% | -27.1% (active)
O=C(CN1C(=O)c2ccccc2S1(=O)=O)Nc1nc(-c2cc3ccccc3oc2=O)cs1 | 108% | 103% | 97.3% | 101% | 99.2% | 97.7% | 99.1% | 97.8% | 99.5% | 107% | 107% | 102% | 97.2% | 91% | 137% | 103% | 100% | 98% | 104% | 110%
O=C(CSc1nc(-c2ccccc2)cn1-c1ccc(Cl)cc1)c1ccc([N+](=O)[O-])cc1 | 76.1% | 56.1% | 93.8% | 90.8% | 93.3% | 73.2% | 80.8% | 66.2% | 96.1% | 89% | 86.9% | 92.7% | 86.5% | 59.7% | 96.4% | 95.1% | 89% | 74.6% | 83.2% | 68.4%
COc1cc2c(c(OC)c1OC)CCC(c1cccc(C(=O)Nc3ccccc3Br)c1)O2 (stereo not given) | 92% | 82.4% | 65.8% | 90.1% | 90.7% | 76.1% | 86.3% | 66.2% | 90.2% | 94.6% | 87.8% | 90.1% | 85.4% | 67.3% | 87.5% | 86.2% | 95.4% | 56.6% | 86.1% | 50.4%
COC1=C(OC)C(=O)C(CCCCCCCCCCO)=C(C)C1=O | 79.7% | 105% | 62.1% | 93% | 58.3% | 69.5% | 45% | 59.4% | 11.5% | 102% | 49.8% | 89.8% | 57.6% | 70.2% | 112% | 60.5% | 61% | 103% | 29.1% | 28.1%
O=C(O)COc1ccc(F)cc1 | 104% | 93.8% | 99.8% | 99.8% | 102% | 96.2% | 102% | 102% | 99% | 116% | 99.6% | 103% | 98.1% | 91.6% | 91.4% | 111% | 94.7% | 97.4% | 104% | 101%
COc1ccc(-c2cn(Cc3ccc4c(Br)cc(Br)c(O)c4n3)nn2)cc1 | 39.3% | 89.5% | 71.6% | 96.9% | 97.3% | 91.4% | 98.6% | 95.6% | 49.4% | 96.3% | 101% | 84.2% | 100% | -92.3% (active) | 91.3% | -68.7% (active) | 61.6% | 99.6% | 73.9% | 87%
COc1ccc(N2C(=O)/C(=C/C(Cl)=C/c3ccc([N+](=O)[O-])cc3)SC2=S)cc1 | -24.1% (active) | -20.9% (active) | -33.8% (active) | 2.68% (active) | -83.1% (active) | 2.17% (active) | 29.3% | -25.2% (active) | -86.2% (active) | 13.7% | 37.4% | -3.04% (active) | -3.33% (active) | -97.7% (active) | -26.7% (active) | -68% (active) | 0.845% (active) | 63.2% | 0.216% (active) | 2.36% (active)
CCOC(=O)/C(=C/c1ccc([N+](=O)[O-])cc1)C(=O)c1ccccc1 | -15.2% (active) | -23.7% (active) | 47% | 51.5% | 26% | 5.94% (active) | 62.4% | 19.7% | -68.2% (active) | -29.4% (active) | 53.9% | 103% | 79.3% | -14.3% (active) | 20.7% | -7.93% (active) | 81.6% | 83.5% | 6.25% (active) | 4.35% (active)
CC(=O)/C(Br)=C/c1ccc(Br)o1 | 65.8% | 62.4% | 92.6% | 87.8% | 80.4% | 80.8% | -0.755% (active) | 85.9% | 38.7% | 60.8% | 99.2% | 105% | 73.5% | 52.7% | 71.5% | 60.1% | 26.1% | 105% | -31% (active) | -15.4% (active)
Oc1cccc(-c2nc(-c3n[nH]c(=S)n3-c3ccccc3)cc3c2[nH]c2ccccc23)c1 | 20.3% | 6.61% (active) | -11.5% (active) | 24.2% | 14% | 30% | 9.76% (active) | 32% | 8.16% (active) | 31.4% | -9.51% (active) | 50.3% | 44.9% | 49.6% | 47.9% | 53% | 64.6% | -14.8% (active) | 21.3% | 26.2%
O=C1/C(=C/c2ccccc2)COc2ccc(O)cc21 | 57.1% | 62.7% | 99.7% | 93.6% | 55.1% | 84.2% | 97.3% | 86.6% | 89.8% | 103% | 104% | 105% | 91.7% | 76.4% | 106% | 101% | 93.5% | 99.5% | 21.5% | 78.6%
O=[N+]([O-])c1ccc(Oc2cccc3c(Oc4ccc([N+](=O)[O-])cc4[N+](=O)[O-])cccc23)c([N+](=O)[O-])c1 | 100% | 97% | 81.6% | 84.7% | 87% | 79.7% | 86.7% | 76.5% | 78.4% | 110% | 90.4% | 77.7% | 74.8% | 72.8% | 119% | 93.4% | 89.2% | 108% | 95.7% | 102%
